Data published in PubChem BioAssay (Tox21).
“And” between values parts separate entries of the source, which are not always exact repeats. Equal entries are not always repeated. Inconclusive results are not listed. Where a call stands in place of a potency, no number is given. The source made the active and inactive calls. Calls come from the whole dose curve; as a rule, active = well fitted cell-killing curve with a large enough effect in the repeat runs; inconclusive = weak or mixed curves, or effect the other way; inactive = flat fitted curve, though single readings scatter.

assay: qHTS assay to identify small molecule antagonists of the estrogen receptor alpha (ER-alpha) signaling pathway using the BG1 cell line in the presence of 0.1 nM 17-beta-estradiol - cell viability counter screen (AID 1259241); conditions: VM7Luc4E2 (BG1) viability, CellTiter-Fluor protease, 22 h, 0.1 nM estradiol agonist added; series mostly up to 92.4 µM; note: nearly all actives have a fitted effect of over 40% in size
Excerpt: National Center for Advancing Translational Sciences [NCATS]
NIH Chemical Genomics Center [NCGC]
U.S. Environmental Protection Agency [EPA]
National Institutes of Environmental Health Sciences [NIEHS]
National Toxicology Program [NTP]
U.S. Food and Drug Administration [FDA]
Estrogen receptor (ER), a member of the nuclear hormone receptor plays an important role in development, metabolic homeostasis and reproduction. Two subtypes of ER, ER-alpha and ER-beta, have similar expression patterns with some uniqueness in both types. Endocrine disrupting chemicals (EDCs) and their interactions with steroid hormone receptors like ER causes disruption of normal endocrine function. Therefore, it is important to understand the effect of environmental chemicals in ER signaling pathway. For identifying ER antagonists, VM7Luc4E2 cell line was used to screen against Tox21 compound libraries.
VM7Luc4E2 cell line (provided by Denison MS, University of California) endogenously express full-length ER-alpha and is stably transfected with a plasmid containing four estrogen responsive elements (ERE) upstream of a luciferase reporter gene. The current screening for identification of ER-alpha inhibitors against Tox21 compound libraries used lower concentration (0.1 nM) of 17beta-Estradiol as a stimulator. The cytotoxicity of the Tox21 compound libraries against VM7Luc4E2 cell line was tested by measuring live-cell protease activity using CellTiter-Fluor assay in the same wells.
Tox21 Assay Protocol Summary:
VM7Luc4E2 cells were cultured in phenol red free assay medium containing 10% charcoal stripped FBS for 5 days prior to the assay. The cells were dispensed at 4,000 cells/well in 4 uL of assay medium into white wall/solid-bottom 1536-well plates (Corning Life Sciences, Corning, NY) using a Multidrop Combi (ThermoFisher Scientific, Waltham, MA) dispenser. After the assay plates were incubated at 37C and 5% CO2 for 24 hr, 23 nL of compounds dissolved in DMSO, positive controls or DMSO only was transferred to the assay plates by a Pintool station (Kalypsys, San Diego, CA). The transfer of compounds was followed by the addition of 1 uL of 0.1 nM (final concentration) agonist (17beta-Estradiol)/assay medium using a Flying Reagent Dispenser (FRD, Aurora Discovery, San Diego, CA). The plates were incubated at 37C and 5% CO2 for 22 hr. For cytotoxicity assay, 1 uL of CellTiter-Fluor reagent (Promega Corporation, Madison, WI) was added to each well using the FRD and after 30 min incubation at 37C and 5% CO2, The fluorescence intensity was measured using ViewLux plate reader (PerkinElmer, Shelton, CT).
Potency is the fitted concentration of half-maximal effect.

**Q.** For CCNC(=S)NCC, which Potency is on record?
**A.** inactive

**Q.** With NCCCCCCN as the compound, how does the Potency read?
**A.** inactive

**Q.** Which Potency does the source give for CC(C)(C#N)c1cc(Cn2cncn2)cc(C(C)(C)C#N)c1 here?
**A.** inactive

**Q.** Which Potency does the source give for O=C1CCCC1 here?
**A.** inactive

**Q.** For NC(=S)NNC(N)=S, which Potency is on record?
**A.** inactive

**Q.** With COc1ccccc1OCC(O)CO (stereo not given) as the compound, how does the Potency read?
**A.** inactive

**Q.** For Cc1ccc(S(=O)(=O)N=C=O)cc1, which Potency is on record?
**A.** inactive

**Q.** Which Potency does the source give for c1ccc(Oc2ccccc2)cc1 here?
**A.** inactive

**Q.** Which Potency does the source give for C[C@]12CCC(=O)C=C1CC[C@@H]1[C@@H]2[C@@H](O)C[C@@]2(C)[C@H]1CC[C@]2(O)C(=O)CO here?
**A.** inactive

**Q.** With O=S(=O)(O)c1ccc(N=Nc2c(O)ccc3cc(S(=O)(=O)O)ccc23)cc1 as the compound, how does the Potency read?
**A.** 30.8 µM (active) and 27.3 µM (active)

**Q.** With O=S(=O)(O)c1ccccc1 as the compound, how does the Potency read?
**A.** inactive

**Q.** For COc1ccc(C)cc1N, which Potency is on record?
**A.** inactive

**Q.** Which Potency does the source give for CC(CCl)OP(=O)(OC(C)CCl)OC(C)CCl (stereo not given) here?
**A.** inactive

**Q.** Which Potency does the source give for CCCCOC(=O)c1ccc(N)cc1 here?
**A.** inactive

**Q.** With OCc1ccccc1 as the compound, how does the Potency read?
**A.** inactive

**Q.** Which Potency does the source give for Nc1ccc(Cl)c(N)c1 here?
**A.** inactive

**Q.** Which Potency does the source give for Cc1ccc2ncccc2c1 here?
**A.** inactive

**Q.** For C[Si]1(C)O[Si](C)(C)O[Si](C)(C)O[Si](C)(C)O1, which Potency is on record?
**A.** inactive

**Q.** With CC(C)CCCCCCCOC(=O)CCCCC(=O)OCCCCCCCC(C)C as the compound, how does the Potency read?
**A.** inactive

**Q.** Which Potency does the source give for CC(C)(C)c1cc(Cc2cc(C(C)(C)C)c(O)c(C(C)(C)C)c2)cc(C(C)(C)C)c1O here?
**A.** inactive

**Q.** With CC(C)=CCl as the compound, how does the Potency read?
**A.** inactive

**Q.** With CCCOC(=O)c1ccccc1 as the compound, how does the Potency read?
**A.** inactive

**Q.** With CC1(C)S[C@@H]2[C@H](NC(=O)COc3ccccc3)C(=O)N2[C@H]1C(=O)O as the compound, how does the Potency read?
**A.** inactive

**Q.** Which Potency does the source give for CCCCCC(=O)O here?
**A.** inactive

**Q.** With COCCOC(=O)c1ccccc1C(=O)OCCOC as the compound, how does the Potency read?
**A.** inactive

**Q.** With COc1ccc(OC)cc1 as the compound, how does the Potency read?
**A.** inactive

**Q.** With N#Cc1ccccc1 as the compound, how does the Potency read?
**A.** inactive

**Q.** With O=C(O)c1ccc(C(=O)O)c(C(=O)O)c1 as the compound, how does the Potency read?
**A.** inactive

**Q.** Which Potency does the source give for c1ccc2c(c1)Cc1ccccc1-2 here?
**A.** inactive

**Q.** With CCCCCCCCCCCC(=O)OC as the compound, how does the Potency read?
**A.** inactive

**Q.** With CC(C)CC(C)O (stereo not given) as the compound, how does the Potency read?
**A.** inactive

**Q.** For COC(=O)CCCC(=O)OC, which Potency is on record?
**A.** inactive

**Q.** With CC(CCO)CC(C)(C)C (stereo not given) as the compound, how does the Potency read?
**A.** inactive

**Q.** With CC(O)CC(C)(C)O (stereo not given) as the compound, how does the Potency read?
**A.** inactive

**Q.** With C=C(C)[C@H]1CC=C(C)C(=O)C1 as the compound, how does the Potency read?
**A.** inactive

**Q.** With CCCCCCCCCCCCCCCC(=O)OC(C)C as the compound, how does the Potency read?
**A.** inactive

**Q.** Which Potency does the source give for Cc1ccc(C(C)C)c(O)c1 here?
**A.** inactive

**Q.** With CC(=O)OC1CC(C)OC(C)O1 (stereo not given) as the compound, how does the Potency read?
**A.** inactive

**Q.** Which Potency does the source give for C=CCc1ccc(OC)c(OC)c1 here?
**A.** inactive

**Q.** Which Potency does the source give for CCCCCCCO here?
**A.** inactive
